From article PMC7862700, “An all-to-all approach to the identification of sequence-specific readers for epigenetic DNA modifications on cytosine”

Assays:
Experiment in all cases: DAPPL (digital affinity profiling via proximity ligation, sequencing); 10 mM Tris-HCl pH 7.5, 50 mM NaCl, 1 mM DTT, 4% glycerol, room temperature, 30 min; GST-TFs on glutathione beads, 16-mer random dsDNA library, 0.1% formaldehyde crosslink after washing; high values mean tight binding
[1] = biological target: T1, FEV (Homo sapiens, UniProt Q99581 1-238); settings: protein: recombinant; tags: N-terminal GST; dsDNA, one strand shown
T1 sequence: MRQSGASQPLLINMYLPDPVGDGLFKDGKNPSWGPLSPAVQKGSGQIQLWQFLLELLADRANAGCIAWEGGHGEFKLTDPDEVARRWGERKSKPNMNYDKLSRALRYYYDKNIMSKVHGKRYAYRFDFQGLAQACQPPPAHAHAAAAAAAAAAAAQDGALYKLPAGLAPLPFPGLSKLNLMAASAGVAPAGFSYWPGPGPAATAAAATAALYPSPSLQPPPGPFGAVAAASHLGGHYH
Outline: (§1)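 Pools of DNA-barcoded human transcription factors, expressed in yeast as GST fusions on glutathione beads and combined with a tag-only sample, were incubated with 200 nmole of a 16-mer random double-stranded DNA library. Incubation took 30 min at room temperature in Tris/NaCl/DTT/glycerol buffer and was followed by washing, 0.1% formaldehyde crosslinking, proximity ligation (BsaI/T4 ligase, 1 h, 37 °C), PCR amplification and sequencing on an Illumina NextSeq500. Binding signal is the ratio of a hexamer's read frequency for a factor to its frequency for the tag-only sample.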

[2] = biological target: ETV5 (Homo sapiens, UniProt P41161 1-510); settings: protein: recombinant; tags: N-terminal GST; dsDNA, one strand shown
Outline: as §1

[3] = biological target: HSF1 (Homo sapiens, UniProt Q00613 1-529); settings: protein: recombinant; tags: N-terminal GST; chain copies: 3; dsDNA, one strand shown
Outline: as §1

[4] = biological target: T2, SPIC (Homo sapiens, UniProt Q8N5J4 1-248); settings: protein: recombinant; tags: N-terminal GST; dsDNA, one strand shown
T2 sequence: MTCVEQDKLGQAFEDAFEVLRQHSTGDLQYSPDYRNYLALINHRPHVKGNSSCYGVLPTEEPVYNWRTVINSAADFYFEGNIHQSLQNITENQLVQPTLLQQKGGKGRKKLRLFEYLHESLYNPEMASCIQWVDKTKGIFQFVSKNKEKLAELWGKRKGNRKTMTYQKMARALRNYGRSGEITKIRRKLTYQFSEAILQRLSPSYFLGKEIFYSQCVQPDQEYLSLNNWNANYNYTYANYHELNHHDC
Outline: as §1

[5] = biological target: ELF4 (Homo sapiens, UniProt Q99607 1-663); settings: protein: recombinant; tags: N-terminal GST; dsDNA, one strand shown
Outline: as §1

[6] = biological target: T3, ELK4 (Homo sapiens, UniProt P28324-2 1-405); settings: protein: recombinant; tags: N-terminal GST; dsDNA, one strand shown
T3 sequence: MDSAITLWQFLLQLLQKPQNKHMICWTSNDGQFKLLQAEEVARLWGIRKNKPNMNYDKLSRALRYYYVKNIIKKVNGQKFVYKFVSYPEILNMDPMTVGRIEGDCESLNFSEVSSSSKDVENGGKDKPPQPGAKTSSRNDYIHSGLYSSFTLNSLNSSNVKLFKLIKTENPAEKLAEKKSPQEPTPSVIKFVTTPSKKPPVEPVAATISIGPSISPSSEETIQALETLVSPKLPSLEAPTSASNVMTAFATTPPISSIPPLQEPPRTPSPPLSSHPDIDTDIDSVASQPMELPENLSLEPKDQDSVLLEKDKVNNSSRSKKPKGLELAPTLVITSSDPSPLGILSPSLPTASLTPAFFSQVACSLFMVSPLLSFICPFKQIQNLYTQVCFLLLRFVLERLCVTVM
Outline: as §1

[7] = biological target: T4, ETV2 (Homo sapiens, UniProt O00321 1-342); settings: protein: recombinant; tags: N-terminal GST; dsDNA, one strand shown
T4 sequence: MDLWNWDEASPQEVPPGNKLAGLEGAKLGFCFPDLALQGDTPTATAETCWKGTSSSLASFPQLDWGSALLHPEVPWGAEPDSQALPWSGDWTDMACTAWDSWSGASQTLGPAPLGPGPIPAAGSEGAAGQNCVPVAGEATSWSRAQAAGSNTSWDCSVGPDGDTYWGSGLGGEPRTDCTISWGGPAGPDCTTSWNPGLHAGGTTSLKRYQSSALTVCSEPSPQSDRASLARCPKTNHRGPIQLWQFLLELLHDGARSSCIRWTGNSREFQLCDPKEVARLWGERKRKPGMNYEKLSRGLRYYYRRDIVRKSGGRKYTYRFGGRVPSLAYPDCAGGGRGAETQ
Outline: as §1

[8] = biological target: T5, ELF3 (Homo sapiens, UniProt P78545 1-371); settings: protein: recombinant; tags: N-terminal GST; dsDNA, one strand shown
T5 sequence: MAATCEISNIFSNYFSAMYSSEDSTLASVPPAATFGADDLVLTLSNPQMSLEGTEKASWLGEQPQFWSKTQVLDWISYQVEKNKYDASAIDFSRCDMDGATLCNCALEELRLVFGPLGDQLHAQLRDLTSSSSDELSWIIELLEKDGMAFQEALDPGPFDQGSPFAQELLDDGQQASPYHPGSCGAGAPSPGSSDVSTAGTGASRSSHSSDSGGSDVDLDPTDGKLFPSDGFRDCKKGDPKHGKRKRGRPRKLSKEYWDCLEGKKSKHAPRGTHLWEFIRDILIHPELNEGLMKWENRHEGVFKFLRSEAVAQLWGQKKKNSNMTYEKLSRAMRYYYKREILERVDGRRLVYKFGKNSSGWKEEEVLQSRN
Outline: as §1

[9] = biological target: CRX (Homo sapiens, UniProt O43186 1-299); settings: protein: recombinant; tags: N-terminal GST; dsDNA, one strand shown
Outline: as §1

[10] = biological target: ETV1 (Homo sapiens, UniProt P50549 1-477); settings: protein: recombinant; tags: N-terminal GST; dsDNA, one strand shown
Outline: as §1

ETV1, sequence (P50549 whole entry): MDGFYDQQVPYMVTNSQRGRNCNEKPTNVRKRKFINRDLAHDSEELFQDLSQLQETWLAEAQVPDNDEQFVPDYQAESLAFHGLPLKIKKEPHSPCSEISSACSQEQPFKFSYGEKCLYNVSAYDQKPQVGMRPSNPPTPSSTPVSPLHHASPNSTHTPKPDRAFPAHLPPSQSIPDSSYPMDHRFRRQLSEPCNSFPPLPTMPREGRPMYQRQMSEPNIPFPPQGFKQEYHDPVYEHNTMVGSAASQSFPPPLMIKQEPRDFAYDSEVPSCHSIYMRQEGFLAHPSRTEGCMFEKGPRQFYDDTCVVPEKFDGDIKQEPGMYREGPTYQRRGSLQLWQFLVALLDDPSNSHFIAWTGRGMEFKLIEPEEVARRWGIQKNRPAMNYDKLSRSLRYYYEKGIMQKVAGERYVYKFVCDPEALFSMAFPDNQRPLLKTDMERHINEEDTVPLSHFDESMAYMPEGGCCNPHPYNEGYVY
CRX, sequence (O43186 whole entry): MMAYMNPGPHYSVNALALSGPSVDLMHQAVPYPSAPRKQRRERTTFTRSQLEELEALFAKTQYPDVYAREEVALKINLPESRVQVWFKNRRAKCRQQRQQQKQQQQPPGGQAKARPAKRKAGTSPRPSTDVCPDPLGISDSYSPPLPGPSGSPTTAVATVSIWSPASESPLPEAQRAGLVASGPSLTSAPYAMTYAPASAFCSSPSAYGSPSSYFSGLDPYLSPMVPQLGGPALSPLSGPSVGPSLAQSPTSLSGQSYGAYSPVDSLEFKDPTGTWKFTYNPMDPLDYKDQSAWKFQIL
ETV5, sequence (P41161 whole entry): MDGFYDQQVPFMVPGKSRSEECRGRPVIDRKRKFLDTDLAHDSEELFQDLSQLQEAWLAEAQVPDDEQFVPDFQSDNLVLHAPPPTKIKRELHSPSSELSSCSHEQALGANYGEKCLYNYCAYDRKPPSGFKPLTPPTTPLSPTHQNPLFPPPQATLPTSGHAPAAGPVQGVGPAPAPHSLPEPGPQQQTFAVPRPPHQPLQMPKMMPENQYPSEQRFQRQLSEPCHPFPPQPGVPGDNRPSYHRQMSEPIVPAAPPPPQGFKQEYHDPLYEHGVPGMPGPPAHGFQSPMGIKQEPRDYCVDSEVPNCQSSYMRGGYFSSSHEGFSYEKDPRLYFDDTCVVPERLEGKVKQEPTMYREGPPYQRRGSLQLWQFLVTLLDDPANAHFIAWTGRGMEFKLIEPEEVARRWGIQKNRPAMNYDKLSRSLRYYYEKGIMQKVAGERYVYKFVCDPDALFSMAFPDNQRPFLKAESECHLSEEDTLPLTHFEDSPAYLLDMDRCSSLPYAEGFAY
HSF1, sequence (Q00613 whole entry): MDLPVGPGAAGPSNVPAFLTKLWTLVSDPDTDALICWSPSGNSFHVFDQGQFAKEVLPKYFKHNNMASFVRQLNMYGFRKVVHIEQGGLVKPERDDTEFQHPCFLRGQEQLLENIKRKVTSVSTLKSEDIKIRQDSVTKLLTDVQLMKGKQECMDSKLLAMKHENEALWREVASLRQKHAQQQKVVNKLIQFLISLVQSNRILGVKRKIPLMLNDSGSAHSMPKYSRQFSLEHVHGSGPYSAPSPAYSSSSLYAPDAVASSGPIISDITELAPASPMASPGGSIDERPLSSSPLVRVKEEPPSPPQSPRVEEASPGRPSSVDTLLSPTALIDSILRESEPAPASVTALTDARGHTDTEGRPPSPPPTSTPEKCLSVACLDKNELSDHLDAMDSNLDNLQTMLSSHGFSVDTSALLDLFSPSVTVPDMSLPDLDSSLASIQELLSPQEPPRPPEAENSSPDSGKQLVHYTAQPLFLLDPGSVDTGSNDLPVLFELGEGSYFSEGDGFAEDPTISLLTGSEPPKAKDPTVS
ELF4, sequence (Q99607 whole entry): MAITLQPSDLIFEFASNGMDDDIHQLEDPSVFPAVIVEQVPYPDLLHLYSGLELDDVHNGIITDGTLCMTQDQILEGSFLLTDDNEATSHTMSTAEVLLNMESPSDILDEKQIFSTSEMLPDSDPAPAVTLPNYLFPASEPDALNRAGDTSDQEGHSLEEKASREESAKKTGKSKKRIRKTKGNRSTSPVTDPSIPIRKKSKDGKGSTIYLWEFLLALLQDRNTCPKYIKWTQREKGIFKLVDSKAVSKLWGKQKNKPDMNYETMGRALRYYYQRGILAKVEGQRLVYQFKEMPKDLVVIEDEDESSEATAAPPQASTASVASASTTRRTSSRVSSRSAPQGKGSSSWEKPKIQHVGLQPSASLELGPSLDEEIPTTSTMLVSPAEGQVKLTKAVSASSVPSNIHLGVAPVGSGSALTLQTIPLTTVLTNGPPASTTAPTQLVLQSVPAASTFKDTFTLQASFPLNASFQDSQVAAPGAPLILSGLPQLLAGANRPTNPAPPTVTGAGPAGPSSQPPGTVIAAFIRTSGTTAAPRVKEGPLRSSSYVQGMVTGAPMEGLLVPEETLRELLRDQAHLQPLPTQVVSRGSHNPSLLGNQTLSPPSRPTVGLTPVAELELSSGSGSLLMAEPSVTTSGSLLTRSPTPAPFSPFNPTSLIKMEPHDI

CTTCGA
binding signal [1]: 1.35 fold enrichment (6-mer frequency, TF over GST control)
binding signal [2]: 1.4 fold enrichment (6-mer frequency, TF over GST control)
binding signal [3]: 2.52 fold enrichment (6-mer frequency, TF over GST control)
binding signal [4]: 1.42 fold enrichment (6-mer frequency, TF over GST control)
binding signal [5]: 1.4 fold enrichment (6-mer frequency, TF over GST control)
binding signal [6]: 1.3 fold enrichment (6-mer frequency, TF over GST control)
binding signal [7]: 1.38 fold enrichment (6-mer frequency, TF over GST control)
binding signal [8]: 1.42 fold enrichment (6-mer frequency, TF over GST control)
binding signal [9]: 1.49 fold enrichment (6-mer frequency, TF over GST control)
binding signal [10]: 1.35 fold enrichment (6-mer frequency, TF over GST control)
